High-throughput results: PubChem, The Scripps Research Institute Molecular Screening Center
Sampled rows, rich in hits. Any-hit rate of the full collection: about 2.7%.
PAFAH1B3 FP inh: blocks human PAF acetylhydrolase 1B catalytic subunit 3; inhibition, % at 3.39 µM; recombinant PAFAH1B3, FP-rhodamine probe, fluorescence polarization; Q15102; AID 492972; actives 0.28% (n = 340,000);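 active means inhibition above the screen-wide average of all tested compounds plus 3 SD, cut at about 25% in these data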;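 further: 0% = enzyme with DMSO only and 100% = wells lacking PAFAH1B3 protein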
Target sequence (Q15102 whole entry, looked up): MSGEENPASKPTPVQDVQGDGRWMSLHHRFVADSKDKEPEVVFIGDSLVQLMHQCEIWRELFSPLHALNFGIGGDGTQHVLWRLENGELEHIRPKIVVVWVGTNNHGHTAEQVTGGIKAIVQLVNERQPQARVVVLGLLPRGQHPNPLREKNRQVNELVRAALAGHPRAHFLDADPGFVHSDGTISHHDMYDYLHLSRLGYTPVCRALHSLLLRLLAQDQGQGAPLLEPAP
TCR CD3 inh: inhibitors of human TCR-CD3 interaction; inhibition, % at 9.4 µM; TAMRA-labeled TCR probe fluorescence, biochemical; actives 0.37% (n = 360,000); in the data active means inhibition above about 19%;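 further: recombinant mutant TCR 2C K166C tagged with TAMRA read by polarization; 0% = receptor in buffer alone and 100% = receptor with positive control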
PAFAH2 FP inh: PAFAH2 (human) inhibition | recombinant PAFAH2, FP-rhodamine activity probe, fluorescence polarization | inhibition, % at 3.39 µM | actives 0.99% (n = 340,000);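 active means inhibition above the mean over all tested compounds plus 3 SD, cut at about 30% in these data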;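 further: inhibitors block probe labeling of enzyme so polarization drops; 0% = enzyme with DMSO and 100% = wells lacking PAFAH2 protein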
pPAFAH inh: pPAFAH (human) enzyme inhibition | Q13093 | recombinant pPAFAH, FP-rhodamine probe fluorescence polarization | inhibition, % at 3.39 µM | actives 1.5% (n = 330,000);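 active means inhibition above the mean inhibition across the screen plus 3 SD, cut at about 25% in these data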;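 further: inhibitors block binding of the rhodamine activity-based probe so polarization drops; 0% = enzyme with DMSO and 100% = wells lacking pPAFAH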
PAFAH1B2 inh: inhibitors of human PAFAH1B2 | inhibition, % at 3.39 µM | AID 492953 | actives 1.2% (n = 340,000) | recombinant PAFAH1B2, FP-rhodamine activity probe, fluorescence polarization;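 active means inhibition above the mean of all tested compounds plus 3 SD, cut at about 24% in these data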;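 further: 0% = enzyme with DMSO and 100% = wells lacking PAFAH1B2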
Target sequence (P68402 whole entry, looked up): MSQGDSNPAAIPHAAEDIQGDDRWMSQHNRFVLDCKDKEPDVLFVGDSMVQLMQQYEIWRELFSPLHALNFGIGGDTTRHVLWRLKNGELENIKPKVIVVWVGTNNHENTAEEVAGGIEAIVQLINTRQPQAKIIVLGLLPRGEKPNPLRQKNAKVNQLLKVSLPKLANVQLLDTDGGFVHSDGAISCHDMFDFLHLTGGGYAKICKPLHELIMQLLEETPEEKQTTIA
PAFAH1B3 confirm: PAFAH1B3 (human) inhibition, confirmed. shares compounds with PAFAH1B3 FP inh. recombinant PAFAH1B3, FP-Rh activity-based probe, fluorescence polarization. inhibition, % at 3.39 µM. actives 30% (n = 390). AID 493032;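 active means average inhibition over triplicate runs above the hit cutoff set in the earlier primary screen, cut at about 25% in these data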;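 further: 0% = enzyme with DMSO and 100% = wells lacking PAFAH1B3 protein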
Numbers without * were called inactive; · = no result shown; ! = repeats disagree.

SMILES	PAFAH1B3 FP inh	TCR CD3 inh	PAFAH2 FP inh	pPAFAH inh	PAFAH1B2 inh	PAFAH1B3 confirm
COc1ccc(NC(=O)c2cccc(N3C(=O)c4ccc(C(=O)Nc5ccc(OC)c(O)c5)cc4C3=O)c2)cc1O	26.1*	0.8	-4.6	4.8	12.2	16.7
C[C@@H]1O[C@@H](Oc2c(-c3ccc(O)c(O)c3)oc3cc(O)cc(O)c3c2=O)[C@H](O)[C@H](O)[C@H]1O	26.8*!	-3.2	-11.0	3.1	-4.3	16.5
O=C1NC(c2ccccc2)C(c2ccccc2)N1 (stereo unspecified)	50.5*	0.3	11.7	·	5.1	39.5*
COC1=C(Nc2ccc(O)cc2)C(=O)c2ccccc2C1=O	3.7	6.5	-3.9	10.7	6.0	·
CCN1CCc2c(sc(NC(=O)Cc3ccccc3)c2C(N)=O)C1	-2.0	-1.7	5.4	-4.8	3.6	·
COC(=O)c1sc(C(C)(C)C)cc1CS(=O)(=O)c1ccc(Cl)cc1	5.7	0.3	4.0	5.9	5.6	·
O=C(COC(=O)c1ccccc1F)NC(=O)NC1CCCC1	-5.2	1.1	16.3	9.8	1.2	·
COc1cc(/C=N\NC(=O)c2ccc(-c3ccccc3)cc2)cc(Br)c1O	9.5	-1.1	1.0	20.2	5.2	·
COc1ccc(C(=O)C[n+]2ccccc2/C=N/O)cc1	25.9*	-2.1	7.6	2.2	5.4	17.7
CC1(NC(=O)c2cc(Cl)nc3ccccc23)CCS(=O)(=O)C1 (stereo unspecified)	35.3*	1.9	5.3	1.4	3.1	8.9
Cc1cc(N2CCNC[C@@H]2C)ccc1N1CCN(Cc2ccccc2)[C@@H](C)C1	·	5.0	·	·	·	·
O=C1c2ccccc2S(=O)(=O)N1CCCN1C(=O)c2ccccc2S1(=O)=O	29.7*	5.7	-2.2	·	4.2	7.5
O=C(NCCCN1CCOCC1)C1CCN(S(=O)(=O)c2cccc(Cl)c2Cl)CC1	1.0	1.6	8.6	3.2	0.8	·
COc1cc(CNC(=O)c2ccccc2NC(=O)C2=C(C)OCCS2)cc(OC)c1OC	7.9	-1.7	-4.7	1.9	2.6	·
CC(C)N(C(=O)[C@H]1C[C@H](CC(=O)NCCCN(C)C)C(=O)N2CCc3c([nH]c4cc(CCC(=O)N(C)C)ccc34)[C@]12C)C(C)C	0.4	0.5	-2.0	2.8	-0.8	·
C=C(C)Cn1c(=O)c2c(nc3n2CCCN3Cc2ccccc2)n(C)c1=O	5.3	-4.8	-3.5	5.0	0.7	·
Cc1ccc(S(=O)(=O)NC(=O)Nc2ccc(C)cc2C)cc1	28.1*	-4.1	-4.9	·	5.1	7.1
CCc1nc2ccc(C(=O)N3CCN(CC)CC3)cc2nc1CC	27.7*	-5.8	28.3	-1.1	18.4	8.3
O=C(O)CCCCCCCCCCCNC(=O)NC12CC3CC(CC(C3)C1)C2	25.6*	-7.2	-0.1	0.5	4.0	5.6
CCCCC1(C)OC(=O)C(=Cc2ccc(-c3ccc(Cl)c(C(=O)O)c3)o2)C(=O)O1 (stereo unspecified)	3.6	-3.7	20.4	1.5	2.0	·
CSc1nsc(/C=C/Nc2ccc(F)cc2)c1C#N	-9.3	-6.8	-7.1	8.9	-0.3	·
CCOc1ccc(OCC(=O)OCC(=O)NCC2CCCO2)cc1 (stereo unspecified)	3.9	4.1	2.3	2.0	6.8	·
COc1cc(/C=N/NC(=O)c2ccccc2NS(=O)(=O)c2cccs2)ccc1O	2.5	3.1	7.1	·	-4.4	·
O=C(CCCC(=O)Nc1cccc(Br)c1)N/N=C/c1cc([N+](=O)[O-])ccc1O	8.1	9.2	-0.4	8.1	16.6	·
O=C(C1=NOC2(C1)C(=O)Nc1ccccc12)N1CCOCC1 (stereo unspecified)	·	1.2	·	·	·	·
SMILES	PAFAH1B3 FP inh	TCR CD3 inh	PAFAH2 FP inh	pPAFAH inh	PAFAH1B2 inh	PAFAH1B3 confirm
COc1ccccc1C(=O)NCC(=O)OCc1csc(-c2ccccc2)n1	0.0	0.2	-8.7	-2.5	5.8	·
O=C(/C=C/NNC(=O)c1ccccc1)c1ccc([N+](=O)[O-])cc1	28.6*	4.5	-0.2	9.7	11.1	20.6
COc1ccc(S(=O)(=O)Nc2cc(Sc3ncn[nH]3)c(O)c3ccccc23)cc1	·	9.6	·	·	·	·
COC(=O)CCc1c(C)c(C(=O)c2cc(F)c(F)c(F)c2F)c2ccccn12	29.0*	2.3	11.8	7.1	5.4	7.1
CCOC(=O)c1c(C)oc2c1C(=O)c1ccccc1C2=O	29.9*	1.1	5.5	5.7	10.5	22.6
CC(=O)N(/N=C1\Sc2ccccc2C1=O)c1ccccc1	43.6*	3.3	10.5	·	13.5	61.8*
